Inconclusive results are not listed. A call without a number means that no potency is given here. Calls of active or inactive are those of the source. Unless noted, the call rests on the fitted dose curve; in most records, active means well fitted curve in the direction sought with a large enough effect; inconclusive means small, poorly fitted or top-dose-only effect, or another doubt; inactive means no such curve, though single readings can be large; an effect the other way counts as inactive or inconclusive.
Columns and labels:
[1] = target: Voltage-gated inwardly rectifying potassium channel KCNH2 (Homo sapiens) (UniProt Q12809); test: qHTS Assay for Small Molecule Inhibitors of the Human hERG Channel Activity (AID 588834); details: U2OS BacMam hERG, FluxOR thallium flux fluorescence; series mostly up to 46.1 µM;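 further: lower thallium flux fluorescence means stronger hERG block; nearly all actives have a fitted effect of over 50% in size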; further: potency means the concentration at half of the fitted maximal effect
Chain of Voltage-gated inwardly rectifying potassium channel KCNH2 (Homo sapiens) (Q12809 whole entry, looked up): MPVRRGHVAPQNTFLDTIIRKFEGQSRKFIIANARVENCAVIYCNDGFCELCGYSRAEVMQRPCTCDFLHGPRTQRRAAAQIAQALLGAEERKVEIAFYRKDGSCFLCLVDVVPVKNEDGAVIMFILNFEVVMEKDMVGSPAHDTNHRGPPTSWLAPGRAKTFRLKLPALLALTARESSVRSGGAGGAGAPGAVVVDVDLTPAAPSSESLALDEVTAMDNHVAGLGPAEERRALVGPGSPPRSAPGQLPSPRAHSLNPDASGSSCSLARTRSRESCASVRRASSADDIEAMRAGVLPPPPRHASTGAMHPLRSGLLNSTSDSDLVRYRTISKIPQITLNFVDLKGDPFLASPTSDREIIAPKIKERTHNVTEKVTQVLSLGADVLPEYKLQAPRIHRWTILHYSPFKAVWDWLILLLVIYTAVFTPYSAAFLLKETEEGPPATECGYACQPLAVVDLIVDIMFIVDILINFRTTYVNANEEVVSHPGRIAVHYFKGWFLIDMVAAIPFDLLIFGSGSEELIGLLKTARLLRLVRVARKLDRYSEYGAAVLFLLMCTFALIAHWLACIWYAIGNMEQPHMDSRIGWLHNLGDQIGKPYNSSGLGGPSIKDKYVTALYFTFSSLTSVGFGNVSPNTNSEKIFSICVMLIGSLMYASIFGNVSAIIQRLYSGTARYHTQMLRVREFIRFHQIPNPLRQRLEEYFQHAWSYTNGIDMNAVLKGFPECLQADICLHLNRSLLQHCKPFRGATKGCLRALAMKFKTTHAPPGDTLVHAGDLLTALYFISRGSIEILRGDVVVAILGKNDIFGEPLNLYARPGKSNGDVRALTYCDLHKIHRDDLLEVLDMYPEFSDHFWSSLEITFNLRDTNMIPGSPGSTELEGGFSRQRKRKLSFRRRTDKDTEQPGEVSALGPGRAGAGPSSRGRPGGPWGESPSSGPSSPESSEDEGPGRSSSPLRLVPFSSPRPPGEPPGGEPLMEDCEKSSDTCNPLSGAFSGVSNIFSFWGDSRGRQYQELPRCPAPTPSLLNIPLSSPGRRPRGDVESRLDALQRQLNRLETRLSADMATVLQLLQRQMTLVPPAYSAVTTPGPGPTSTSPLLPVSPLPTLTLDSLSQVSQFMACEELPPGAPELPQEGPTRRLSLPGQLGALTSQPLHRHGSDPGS
How it was run: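 Measured: FluxOR fluorescence after thallium stimulation in U2OS cells transduced with hERG by baculovirus. Compounds pre-incubated around 10 min; medium Opti-MEM with 2% FCS. AC50 from Hill equation.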

[2] = target: Luciferin 4-monooxygenase (Photinus pyralis) (UniProt P08659); test: Biochemical firefly luciferase enzyme assay for NPC (AID 624030);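 further: purified P. pyralis luciferase at 10 nM with luciferin and ATP substrate; nearly all actives have a fitted effect of over 70% in size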; details: purified P. pyralis luciferase, luminescence, 5 min; series mostly up to 58.6 µM
Chain of Luciferin 4-monooxygenase (Photinus pyralis) (P08659 whole entry, looked up): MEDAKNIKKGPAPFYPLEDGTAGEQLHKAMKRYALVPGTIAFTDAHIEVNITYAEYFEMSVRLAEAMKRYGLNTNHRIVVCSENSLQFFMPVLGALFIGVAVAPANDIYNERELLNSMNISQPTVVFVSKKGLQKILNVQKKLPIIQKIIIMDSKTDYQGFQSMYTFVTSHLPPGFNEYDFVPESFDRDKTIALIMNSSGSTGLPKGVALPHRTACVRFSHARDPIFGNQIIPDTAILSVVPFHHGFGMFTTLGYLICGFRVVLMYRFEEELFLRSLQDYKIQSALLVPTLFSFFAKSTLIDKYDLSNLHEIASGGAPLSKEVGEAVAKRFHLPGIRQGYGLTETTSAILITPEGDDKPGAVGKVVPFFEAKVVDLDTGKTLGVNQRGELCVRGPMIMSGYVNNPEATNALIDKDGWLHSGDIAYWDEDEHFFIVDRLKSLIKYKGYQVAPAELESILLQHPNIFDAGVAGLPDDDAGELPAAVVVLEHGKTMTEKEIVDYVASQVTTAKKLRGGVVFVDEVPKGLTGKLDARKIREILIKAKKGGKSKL
How it was run: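 Counter-screen for direct inhibition of the luciferase enzyme by approved-drug library compounds, run at 10 nM enzyme in 50 mM Tris acetate (final). Luminescence was read within 5 min of enzyme-buffer addition and normalized to PTC124 versus DMSO (0%).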

[3] = S16 Schwann cell viability assay (CellTiter-Glo assay) (AID 624031); details: S16 rat Schwann cells viability, 24 h; series mostly up to 57.5 µM; further: nearly all actives have a fitted effect of over 70% in size; further: potency means the concentration at half of the fitted maximal effect
How it was run: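 Parental S16 cells, 24 h compound, 37 °C. ATP-luminescence viability; DMSO = 0% activity, empty wells as reference; curves classified by fit quality and efficacy.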

[4] = S16 Schwann cell PMP22 intronic element firefly luciferase assay (AID 624032); details: S16 rat Schwann cells, PMP22 element FLuc, 24 h; series mostly up to 57.5 µM; further: nearly all actives have a fitted effect of over 30% in size; further: potency means the concentration at half of the fitted maximal effect
How it was run: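 Rat S16 Schwann cells stably carrying a PMP22 intronic element-driven Fluc reporter were seeded overnight, then exposed to compounds for 24 h at 37 °C. Luminescence was normalized to PTC124 (positive control) and DMSO (0% activity).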

[5] = S16 Schwann cell PMP22 intronic element beta-lactamase assay (AID 624044; calls by dose curve; further: nearly all actives have a fitted effect of over 15% in size; further: potency means the concentration at half of the fitted maximal effect); details: S16 rat Schwann cells, PMP22 element beta-lactamase FRET, 24 h; series mostly up to 38.3 µM
How it was run: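 Rat S16 Schwann cells with beta-Lac driven by a PMP22 intronic element, compound-treated 24 h at 37 °C. LiveBLAzer FRET B/G read: 460 nm normalized to potassium clavulanate vs DMSO; 535 nm FRET as viability; concentration-effect curves classified.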

[6] = qHTS of Trypanosoma Brucei Inhibitors: LOPAC Validation (AID 624147); details: purified enzyme assay, luminescence, 45 min; series mostly up to 57.5 µM
How it was run: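 Readout: single end-point luminescence (Kinase-Glo Plus, 10 min). Reaction conditions were TbPYK/substrate plus 130 uM ADP, 45 min at RT, pH 7.2 TEA buffer. No-enzyme wells served as controls, and data were normalized before concentration-response fitting.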

[7] = HTS Assay for Allosteric Antagonists of the Human D2 Dopamine Receptor: Hit Validation in HTRF (AID 624455); details: Cells stably expressing D1 dopamine receptor, inhibition mode; series mostly up to 46.1 µM;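 further: stable D1 dopamine receptor cell line scored for blocking the D1 response; potency means the concentration at half of the fitted maximal effect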
How it was run: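 Hits were examined in an HTRF assay using cells stably expressing the D1 dopamine receptor, scoring inhibition of the D1-mediated response. The preceding primary screen tracked calcium flux after an EC80 dopamine addition in force-coupled, inducible Hek293 Trex D2 cells.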

CCOC(=O)NC(O)C(Cl)(Cl)Cl (stereo unspecified)
Potency [1]: inactive
Potency [2]: inactive
Potency [3]: inactive
Potency [4]: inactive

Clc1ccc(C(OCCN2CCCCC2)c2ccccc2)cc1 (stereo unspecified)
Potency [1]: 0.891 µM (active)

CC(C)(C)OC(=O)c1ncn2c1[C@@H]1CCCN1C(=O)c1c(Br)cccc1-2
Potency [1]: inactive
Potency [2]: inactive
Potency [3]: inactive
Potency [4]: inactive
Potency [5]: inactive

NC(=O)OCCCc1ccccc1
Potency [1]: inactive
Potency [2]: inactive
Potency [3]: inactive
Potency [4]: inactive
Potency [5]: inactive

CCC1(c2cccc(O)c2)CCCCN(C)C1 (stereo unspecified)
Potency [1]: inactive

CCN(CC)C(C)C(=O)c1ccccc1 (stereo unspecified)
Potency [1]: inactive
Potency [2]: inactive
Potency [3]: inactive
Potency [4]: inactive

CN1C(=O)CN=C(c2ccccc2)c2cc([N+](=O)[O-])ccc21
Potency [1]: inactive
Potency [2]: inactive
Potency [3]: inactive
Potency [4]: inactive
Potency [5]: inactive

C[N+]1(CCC(C(N)=O)(c2ccccc2)c2ccccc2)CCCCC1
Potency [1]: inactive
Potency [2]: inactive
Potency [3]: inactive
Potency [4]: inactive

C[N+](C)(C)CCOC(=O)C(O)(c1ccccc1)c1ccccc1
Potency [1]: inactive
Potency [2]: inactive
Potency [3]: inactive
Potency [4]: inactive

CCCC(C)C1(CC)C(=O)N=C(S)NC1=O (stereo unspecified)
Potency [1]: inactive

COC(=O)C1=CCCN(C)C1
outcome [6]: inactive

NC(=O)CN1CCCC1=O
outcome [6]: inactive

CN1CCc2cc(Cl)c(O)cc2[C@H]2c3ccccc3CC[C@@H]21
Potency [2]: inactive
Potency [4]: inactive

CN1C(=O)[C@@H](NC(=O)c2cc3ccccc3[nH]2)N=C(c2ccccc2)c2ccccc21
Potency [2]: inactive
Potency [3]: inactive

OC(c1ccccc1)(c1ccccc1)C1CCNCC1
Potency [2]: inactive
Potency [3]: inactive
Potency [4]: inactive

COC(=O)C1=C(C)NC(C)=C(C(=O)OC)C1c1ccccc1[N+](=O)[O-]
Potency [4]: 18.1 µM (active)

COc1cc(C(=S)N2CCOCC2)ccc1O
Potency [4]: 5.1 µM (active)

O=C(Oc1cccc2cccnc12)c1ccccc1
Potency [4]: 9.07 µM (active)

O=C(O)c1ccc(OCCCOc2ccc(C(=O)O)cc2)cc1
Potency [4]: inactive

Cc1c(Cl)c(=O)oc2cc(OP(=O)(OCCCl)OCCCl)ccc12
Potency [2]: inactive
Potency [3]: inactive
Potency [4]: 12.8 µM (active)

O=C1NCN(c2ccccc2)C12CCN(CCCC(c1ccc(F)cc1)c1ccc(F)cc1)CC2
Potency [3]: 22.8 µM (active)

COc1ccc2[nH]cc(CCN(C(C)C)C(C)C)c2c1
Potency [2]: inactive

Cc1cccc(C)c1NC(=O)CN1CCCC1
Potency [4]: 8.09 µM (active)

Clc1ccc2c(c1)CCc1cccnc1C2=C1CCNCC1
Potency [4]: 28.7 µM (active)

c1ccc2c(c1)Sc1ccccc1N2CC1CN2CCC1CC2 (stereo unspecified)
Potency [2]: inactive

Cc1nnc2n1-c1sc(CCc3ccc(CC(C)C)cc3)cc1C(c1ccccc1Cl)=NC2C (stereo unspecified)
Potency [2]: inactive

CCCCCCCCCCCCOCCOCCOCCOCCOCCOCCOCCOCCOCCO
Potency [4]: 18.1 µM (active)

O=c1cc(CO)occ1O
Potency [4]: 16.1 µM (active)

CCN(CC)Cc1nccn1-c1ccc([N+](=O)[O-])cc1C(=O)c1ccccc1Cl
Potency [2]: inactive

CCCN(CCC)CCc1c[nH]c2ccccc12
Potency [2]: inactive

CCC1(c2ccccc2)CCC(=O)NC1=O (stereo unspecified)
Potency [2]: inactive
Potency [3]: inactive
Potency [4]: inactive

Cc1nc2ccccc2c(=O)n1-c1ccccc1Cl
Potency [2]: inactive

CC1CCc2cc(F)cc3c(=O)c(C(=O)O)cn1c23 (stereo unspecified)
Potency [4]: inactive

NC(=O)NNc1ccccc1
Potency [4]: inactive

COc1ccc(OC)c(CC(C)N)c1 (stereo unspecified)
Potency [2]: inactive

CC(C)(C)C(=O)C(Oc1ccc(Cl)cc1)n1ccnc1 (stereo unspecified)
Potency [4]: 2.03 µM (active)

CN1C[C@H](C(=O)N[C@]2(C)O[C@@]3(O)[C@@H]4CCCN4C(=O)[C@H](Cc4ccccc4)N3C2=O)C[C@@H]2c3cccc4[nH]cc(c34)C[C@H]21
Potency [4]: 25.6 µM (active)
Potency [7]: 0.082 µM (active)

CCCCCCCCCCCCCCCC[n+]1ccccc1
Potency [4]: 10.2 µM (active)
Potency [5]: 12.6 µM (active)

CC(Cc1ccccc1)NCc1ccccc1Cl (stereo unspecified)
Potency [2]: inactive
Potency [3]: inactive
Potency [4]: inactive
Potency [5]: inactive

CN1CCN(c2cc3c(nn2)Oc2ccccc2N3C)CC1
Potency [4]: inactive

CC(CC(C#N)(c1ccccc1)c1ccccc1)N(C)C (stereo unspecified)
Potency [2]: inactive

CN(C)CCc1c[nH]c2cccc(O)c12
Potency [2]: inactive

CN(C)C(=S)SC(=S)N(C)C
Potency [4]: 2.87 µM (active)

CC(=O)OC1(c2ccccc2)CCN(CCc2ccccc2)CC1
Potency [2]: inactive

COP(=S)(OC)Oc1ccc(S(N)(=O)=O)cc1
Potency [2]: inactive

CCOC(=O)c1ncn2c1CN(C)C(=O)c1c(I)cccc1-2
Potency [2]: inactive

NC(N)=NN=C(/C=C/c1ccc([N+](=O)[O-])o1)/C=C/c1ccc([N+](=O)[O-])o1
Potency [4]: 7.21 µM (active)
Potency [5]: 9.99 µM (active)

Clc1ccc(CO/N=C(\Cn2ccnc2)c2ccc(Cl)cc2Cl)c(Cl)c1
Potency [2]: inactive
Potency [3]: inactive
Potency [4]: 32.2 µM (active)
Potency [5]: inactive

C[C@]12Cc3nonc3C[C@@H]1CC[C@@H]1[C@@H]2CC[C@@]2(C)[C@H]1CC[C@]2(C)O
Potency [2]: inactive
Potency [4]: 14.4 µM (active)

Reference: PubChem BioAssay (NCATS)
